# In the library only some 1.5% were active in any assay of this set; here they are far more common.
# IDE act = boosts human insulin-degrading enzyme activity in HEK cells; P14735; FAbeta-B cleavage, fluorescence polarization; 0% vehicle, 100% cell-free pure enzyme wells; activation, % at 5.96 µM; 0.073% of 340,000 active;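 active means activation above the mean of all tested compounds plus 3 SD, set per screening campaign, cut at about 17% in these data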
# IDE inh = inhibitors of human insulin-degrading enzyme in cells; P14735; HEK cells, FAbetaB cleavage, fluorescence polarization; inhibition, % at 5.59 µM; 0.41% of 320,000 active;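 active means percent inhibition above the average of all tested compounds plus 3 SD, set per screening campaign, cut at about 16% in these data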;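 further: IDE supplied by intact live HEK cells; FP after avidin binding of uncleaved biotin substrate so inhibition keeps polarization high; 0% = DMSO wells and 100% = 60 µM reference IDE inhibitor Ii1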
# GLD-1 RNA inh = GLD-1-TGE RNA interaction inhibition (C. elegans); Q17339; purified GLD-1 + fluorescein TGE RNA, fluorescence polarization; inhibition, % at 5.96 µM; 0.44% of 320,000 active;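 active means percent inhibition above a per-plate cutoff, the plate mean of test compounds plus 3 SD, cut at about 30% in these data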;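 further: 0% = DMSO wells with GLD-1 and probe and 100% = wells lacking GLD-1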
# Target sequence (Q17339 whole entry, looked up): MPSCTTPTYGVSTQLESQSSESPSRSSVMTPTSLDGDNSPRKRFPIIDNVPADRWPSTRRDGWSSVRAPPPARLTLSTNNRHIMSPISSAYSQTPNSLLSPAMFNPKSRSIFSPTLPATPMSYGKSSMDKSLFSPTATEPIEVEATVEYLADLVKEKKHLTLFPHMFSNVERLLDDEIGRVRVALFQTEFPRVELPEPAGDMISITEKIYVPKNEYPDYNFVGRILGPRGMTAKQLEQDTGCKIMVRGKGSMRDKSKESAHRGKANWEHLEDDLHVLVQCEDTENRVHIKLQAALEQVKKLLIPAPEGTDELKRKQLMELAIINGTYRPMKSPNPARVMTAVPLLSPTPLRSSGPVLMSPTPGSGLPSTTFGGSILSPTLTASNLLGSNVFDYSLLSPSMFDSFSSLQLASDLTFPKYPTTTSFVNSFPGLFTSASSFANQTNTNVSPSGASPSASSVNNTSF
# MEX-5 binding = C. elegans MEX-5 TCR-2 RNA binding activity. Q9XUB2. MEX-5/FITC-TCR2 RNA binding, fluorescence polarization; hits give low values. activity score (negative = inhibition of binding), % at 10 µM. 0.38% of 300,000 active. AID 1832;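 active means inhibition past about -25% in most replicates, and total fluorescence under double the plate's negative control median, limit read from the data; inconclusive means replicates evenly split on the limit, or fluorescence at least double controls; inactive means too little inhibition in most replicates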;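 further: 0% = DMSO and -100% = 5 µM competing unlabeled TCR2 RNA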
# MCL1-BIM inh = MCL1-BIM-BH3 interaction inhibition (human). GST-MCL1 / FITC-Bim-BH3 fluorescence polarization. inhibition, % at 10.9 µM. 0.68% of 320,000 active. Q07820;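 active means inhibition above the mean inhibition of all tested compounds plus 3 SD, set per campaign, cut at about 40% in these data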;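 further: 0% = DMSO wells and 100% = unlabeled Bim-BH3 peptide control; higher means more loss of mP so more displacement of Bim peptide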
# BCLXL inh = inhibitors of human Bcl-xL; Q07817; GST-Bcl-xL / FITC-Bim BH3 peptide fluorescence polarization; inhibition, % at 10.9 µM; 0.7% of 320,000 active; AID 2129;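 active means inhibition above the mean of all tested compounds plus 3 SD, cutoff set per campaign, cut at about 30% in these data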;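 further: 0% = DMSO wells and 100% = unlabeled Bim-BH3 peptide competitor; inhibitors lower millipolarization by displacing the labeled peptide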
# An asterisk follows results filed as active; ? = inconclusive; nt = no result given.
SMILES,IDE act,IDE inh,GLD-1 RNA inh,MEX-5 binding,MCL1-BIM inh,BCLXL inh
CN1C(=O)N(C)C2(c3ccccc3)NC(=O)NC12c1ccccc1 (stereo not given),0,6,-4,-2,6,9
O=c1c(-c2ccccc2)coc2c(CN3CCCC3)c(O)ccc12,1,-7,4,2,6,1
CCOC(=O)c1c(C)[nH]c2cc(Br)c(O)cc12,-4,-7,-1,1,6,2
CC(=O)Nc1ccc(S(=O)(=O)NC(C)(C#N)C2CC2)cc1 (stereo not given),3,1,4,-1,0,1
O=C1NC2(CCCCCC2)C(=O)N1Cc1ccccc1,-3,2,-5,1,-2,-5
CC1=C(C#N)c2nc(N)c(C#N)c(C)c2/C1=C\c1ccc(-c2ccccc2C(=O)O)o1,7,nt,nt,-52*,nt,nt
Cn1c(CNC(=O)OC(C)(C)C)n[nH]c1=S,-2,0,0,-3,6,-1
COC(CNC(=O)C1CC(=O)N(CCc2ccc(C)cc2)C1)OC (stereo not given),1,4,-1,-2,2,4
O=C(NCc1ccccc1C(F)(F)F)c1cccc2c1C(=O)c1ccc(N3CCOCC3)cc1S2(=O)=O,-2,-2,-10,nt,nt,nt
CCOC(=O)N1CCN(Cc2nnc(-c3ccccc3C)o2)CC1,4,5,8,-4,-4,4
COc1cc(C(=O)Oc2ccccc2OC(=O)c2cc(OC)c(OC)c(OC)c2)cc(OC)c1OC,1,nt,nt,nt,nt,nt
c1ccc(CSc2nnc(-c3ccco3)n2Cc2ccco2)cc1,7,2,-4,-5,3,2
CC(C)Cc1nn2c(N)c(/C=C3\C=Nc4ccccc43)c(=O)nc2s1,-2,8,-29,-46*,9,4
CN=C(c1ccco1)n1c(=S)nc(-c2ccco2)n(C)c1=S,1,2,9,-2,34,33*
Cc1cc(/C=C2\SC(=S)N(Cc3ccco3)C2=O)c(C)n1-c1cccnc1,-16,nt,nt,-62*,nt,nt
Cc1cc(S(=O)(=O)n2[nH]c(=O)c(CCO)c2C)c(Cl)cc1Cl,7,-1,11,-1,5,67*
COc1cccc(NS(=O)(=O)c2ccc3c(c2)CCCN3C(C)=O)c1,2,4,-2,-3,-4,1
CCc1ccccc1OCC(=O)Nc1cccc(S(=O)(=O)N2CCCC2)c1,4,nt,nt,nt,nt,nt
COc1cc(/C=C2/C(C)=C(C#N)c3nc(N)c(C#N)c(C)c32)ccc1OCC(=O)O,nt,9,9,-18,29,31*
CCOc1cc(CNC2CCCC2)c(Cl)cc1OCC(=O)Nc1ccccc1,2,9,-5,0,3,5
CCOC(=O)c1cccc(P(C)(C)=O)c1,19*,-3,4,-2,3,10
COc1ccc(OC)c(-c2cc(C(=O)N/N=C/c3ccc(F)cc3)c3ccccc3n2)c1,nt,11,-2,1,5,9
O=C(CNCCc1ccccc1)Nc1ccc(C(=O)N2CCCCC2)cc1,-4,2,-2,3,3,7
CCOC(=O)c1c(C)[nH]c(C(=O)Cn2nnc(-c3ccccc3)n2)c1C,0,6,-7,0,-2,-1
CCCOC(=O)C1=C(C)N(C)C(=O)NC1c1cc2c(cc1[N+](=O)[O-])OCO2 (stereo not given),1,3,15,-3,45*,43*
SMILES,IDE act,IDE inh,GLD-1 RNA inh,MEX-5 binding,MCL1-BIM inh,BCLXL inh
O=C(N/N=C/c1cccnc1)c1cc(O)c(O)c(O)c1,-5,10,8,-31*,27,15
COC(=O)c1cc(NC(=O)c2cccc(Cl)c2)c(=O)oc1/C=C/Nc1cc(C)cc(C)c1,nt,16,-80,-28*,-165,-98
COc1ccc(-c2cc(C(=O)N/N=C(\C)c3ccco3)c3ccccc3n2)c(OC)c1,5,0,5,-32*,9,6
CC(C)(C)N(Cc1ccccc1)C(=O)c1cc2ccccc2o1,7,4,-25,-1,1,-3
COc1ccc(C2c3ccc(O)cc3Oc3ncn(Cc4ccco4)c(=N)c32)cc1OC (stereo not given),-4,-1,4,-29*,18,19
CC(NC(=O)Cc1ccsc1)c1ccc(F)cc1 (stereo not given),4,-2,8,0,-5,-1
COc1ccc(-c2cc(C(=O)OC(C)C(=O)Nc3c(C)n(C)n(-c4ccccc4)c3=O)c3ccccc3n2)cc1 (stereo not given),1,11,1,nt,-34,-3
O=C(NC1CCCCC1)c1cccc2c1C(=O)c1ccc(N3CCC(Cc4ccccc4)CC3)cc1S2(=O)=O,-8,6,62*,nt,nt,nt
O=C1CNC(=S)N1CCc1ccc(O)c(O)c1,nt,11,-2,-30*,7,11
COc1ccc(-n2c(Cc3cc(=O)[nH]c(=O)[nH]3)nnc2SCC(=O)NC2CCCC2)cc1,3,-1,17,-2,10,8
Cc1ccc(CN(C)C(=O)CC2C(=O)NCCN2CC2CCCCC2)cc1 (stereo not given),2,5,0,-48*,1,7
CN1C(=O)/C(=C/c2ccc3c(c2)OCO3)N=C1c1ccccc1,4,-1,-1,-33*,4,4
O=C1c2cc(F)ccc2-n2c1nc1ccccc1c2=O,4,4,-8,-33*,4,8
COC(=O)c1cccc(NC(=O)COC(=O)CSc2nc(C)cc(C)n2)c1,6,-5,4,0,7,135*
Cc1nc2c(C)cccc2cc1C(=O)N/N=C/c1cccnc1,0,3,-6,-5,0,1
Cc1cccc(NC(=O)c2cccc3c2-c2ccccc2C3=O)n1,0,8,4,0,-1,67*
O=C(NC(Cc1ccccc1)C(=O)Oc1ccc2c(C(F)(F)F)cc(=O)oc2c1)OCc1ccccc1 (stereo not given),-4,15,65*,0,41*,42*
CC(=O)c1ccc(S(=O)(=O)N2CCn3cccc3C2C)cc1 (stereo not given),9,7,20,nt,42*,43*
CN(C)C1=NC(=O)/C(=C/c2ccc(-c3ccc(S(N)(=O)=O)cc3)o2)S1,nt,-4,-1,-29*,24,25
COc1ccc(C(O)(CC(C)C)C(CN2CCOCC2)c2ccccc2)cc1 (stereo not given),1,-1,4,0,0,47*
O=C(O)c1ccc(/C=N/NC(=O)c2cc(-c3ccc4c5c(cccc35)CC4)n[nH]2)cc1,3,4,-1,-2,11,9

# Bioassay records deposited in PubChem BioAssay by several laboratories.
